From PubChem BioAssay
VACV Venus inh = inhibitors of vaccinia virus (Venus reporter). Potency, µM (top dose mostly 36.5 µM), for the others: top-dose activity change, negative = inhibition, most hits filed as inhibitors. AID 720580. Vaccinia virus Venus reporter expression, fluorescence. 0.46% of 330,000 active; calls by dose curve; tested in A549 cells; further: nearly all actives have a fitted effect of over 30% in size
HCV inh = HCV inhibition; Potency, µM (top dose mostly 41.8 µM), for inactives: top-dose activity change, negative = inhibition, usual class: inhibitors; Huh7.5.1 HCVcc-Cre infection, luciferase reporter, 44 h; 3.4% of 340,000 active; AID 651820; active means well fitted inhibition curve with a large enough effect; inconclusive means small, poorly fitted or top-dose-only effect, or another doubt; inactive means no such curve, though single readings can be large or run the other way
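Cells (1,000/well) were plated 4 h before compound, then infected with HCVcc-Cre virus (~0.5 moi). After 44 h further culture, infection was read as luciferase luminescence following a 15 min substrate incubation at room temperature.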
LASV entry inh = inhibitors of Lassa virus binding or cell entry; Potency, µM (highest dose often 37.9 µM), inactives show at the top dose activity change, negative = inhibition, actives largely listed as inhibitors; Lassa virus pseudotype entry inhibition, cell reporter; AID 540256; 1.2% of 300,000 active; calls by dose curve; tested in HEK293 cells; further: nearly all actives have a fitted effect of over 50% in size
Marburg entry inh = inhibitors of Marburg virus binding or cell entry. Marburg virus pseudotyped entry inhibition, cell reporter. Potency, µM (highest dose often 37.8 µM), inactives show top-dose activity change, negative = inhibition, actives largely listed as inhibitors. 1.8% of 300,000 active; calls by dose curve; tested in HEK293 cells
Vaccinia mCherry = vaccinia inhibition (mCherry reporter). Vaccinia virus mCherry reporter infection, fluorescence. Potency, µM (titrated, usually from 36.5 µM), for inactives: top-dose activity change, negative = inhibition, hits mostly inhibitors. 0.63% of 310,000 active; calls by dose curve; tested in A549 cells; further: nearly all actives have a fitted effect of over 35% in size
* = called active by the depositor; i = inactive; ? = inconclusive; . = no result given; [ ] = dose if it differs, or a comment. A selection: hits, their analogues and other compounds. The true share with any hit is near 4.6%. On the % scale 0 is the no-effect control and ±100 the full control effect; potency means the concentration at half of the fitted maximal effect.

SMILES	VACV Venus inh	HCV inh	LASV entry inh	Marburg entry inh	Vaccinia mCherry
Cc1cc(C)nc(NC(=O)/C=C/c2ccccc2Cl)n1	-9.5%	-29.6%	-7.2%	?	.
C[C@H](CO)N1C[C@H](C)[C@@H](CN(C)S(=O)(=O)c2ccc(F)cc2)Oc2ccc(NC(=O)Nc3ccccc3)cc2C1=O	-19.3%	-3.8%	.	.	-6.8%
CC(c1ccco1)N(C(=O)C12CC3CC(CC(C)(C3)C1)C2)c1ccccn1 (stereo unspecified)	-3.2%	-16.0%	11.2µM*	?	.
COc1ccc(-c2noc(CSc3nnc(C)n3-c3cccc(C)c3)n2)cc1	-6.1%	.	?	-4.0%[46.1 µM]	-7.0%
CC1=CC(C)(C)Nc2ccc(OC(=O)CN3C(=O)c4cccc5cccc(c45)C3=O)cc21	18.7%	?	-3.2%	-20.4%	-4.7%
COC(=O)[C@]1(C)N[C@H](CN(C)C(=O)Nc2ccc(C)cc2)[C@@H]2C(=O)N(Cc3ccccc3)C(=O)[C@@H]21	-8.1%	2.82µM*	.	.	i
CCCCCCCCCCn1ccc(=N)cc1	?	22.4µM*	1.78µM*	?	?
CC(=O)c1sc(NCc2ccccc2)nc1C	-5.2%	-17.3%	?	16.2%[46.1 µM]	i
CCOC(=O)C1CCCN(C(=O)c2cnn(-c3ncc4c(n3)-c3ccccc3CCC4)c2C2CC2)C1 (stereo unspecified)	0.2%	.	.	.	-2.2%
CCOC(=O)c1ccc(N2CCN(c3cc(C)ccc3C)CC2)c(NC(=O)Nc2ccc(Cl)cc2)c1	-4.4%	.	4.5%[46.1 µM]	.	0.6%
Cc1cccc(OCC(=O)NCc2ccccc2)c1	-14.9%	18.2%	-22.9%	13.1%	-12.7%
O=c1c2ccccc2cnn1Cc1ccc(Cl)c(Cl)c1	-7.1%	4.5%	.	?	-1.4%
O=C(Cn1ncc(Cl)c(Cl)c1=O)c1ccc2c(c1)OCCO2	-26.5%	2µM*	12.6µM*	?	?
O=C(NCc1ccc(F)cc1)c1cccc(N2CCCS2(=O)=O)c1	-5.8%	.	-5.9%[46.1 µM]	.	-12.5%
Cc1ccc(Cl)cc1N1CCN(C(=O)Cn2nc(C)n3c(cc4sccc43)c2=O)CC1	-17.7%	.	.	4.5%[46.1 µM]	-15.9%
CCN(c1ccccc1)S(=O)(=O)c1ccc(NCC2COc3ccccc3O2)nc1 (stereo unspecified)	.	11.2µM*	16.4µM*	?	.
COc1ccc(C(=O)Oc2c(CN3CCOCC3)cc(Cl)c3cccnc23)cc1	?	12.6µM*	-21.8%	?	.
O=C(CCSc1nc(-c2ccco2)cc(C(F)(F)F)n1)NCC1CCCO1 (stereo unspecified)	-15.0%	10µM*	-6.6%	-11.0%	.
COc1ccc(N/C=C(\C#N)c2nc3ccccc3n2C)c(OC)c1	.	5.01µM*	6.9%	-6.2%	.
CCCc1nc(SCC(=O)N2CCc3ccccc32)c2c(=O)n(C)c(=O)n(C)c2n1	.	6.1%	.	0.9%	.
COc1cc(OC)c(OC)cc1CN(C)CC1CCCN(CCc2ccccc2F)C1 (stereo unspecified)	.	14.1µM*	.	.	.
COc1cc(NC(=O)c2cc(OC)c(OC)c(OC)c2)c2ncccc2c1	-12.8%	10µM*	?	?	-17.6%
O=C(C1CCCN(S(=O)(=O)c2ccc(Cl)cc2)C1)N(Cc1cccs1)C1CC1 (stereo unspecified)	-24.6%	10µM*	-25.4%	?	-18.5%
Cc1ccc(NC(=O)Cc2nc(COC(=O)c3c(F)cccc3Cl)cs2)cc1	-13.4%	8.91µM*	2.4%	-11.7%[46.1 µM]	?
CC1CN(C(=O)CN2C(=O)NC3(CCCC3)C2=O)C(=Nc2cccc(S(=O)(=O)N(C)C)c2)S1 (stereo unspecified)	-23.6%	14.9%	-22.9%	-14.3%	-25.9%
SMILES	VACV Venus inh	HCV inh	LASV entry inh	Marburg entry inh	Vaccinia mCherry
COc1ccccc1CC(=O)N1CCCC(CCC(=O)NCc2ccccc2F)C1 (stereo unspecified)	.	-11.6%	.	.	.
COC(=O)CC=C1c2ccccc2[C@@H](NC(=O)OC)[C@@H]1C	.	.	.	20.0%[14.2 µM]	.
CCN(CC)c1nn2c(=O)c(C(=O)NCCc3ccc(C)cc3)cnc2s1	-12.8%	.	?	.	-8.2%
O=C(NCc1ccccn1)c1cnn(-c2nccc(-c3cccs3)n2)c1C1CC1	-24.7%	.	.	.	i
CCOc1ccc(CCNC(=O)CN2N=C(c3ccccc3)CCC2=O)cc1OCC	-7.3%	.	0.2%[46.1 µM]	.	-6.0%
COc1ccccc1CNc1nc(=S)[nH]c2cc(OC)c(OC)cc12	.	-15.4%	.	.	.
NC(=O)N/N=C/c1cn(-c2ccccc2)nc1-c1cccs1	-13.2%	?	9.4%	0.4%[46.1 µM]	-10.6%
Cc1[nH]c2ccccc2c1C(=O)CSc1nc2cc(S(=O)(=O)N3CCCCC3)ccc2o1	.	7.08µM*	?	7.3µM*	.
ClCCN(CCCl)c1ccc(C=Nc2ccc(/C=C/c3ccncc3)cc2)cc1	4.1%	.	.	.	i
COc1ccc(Cc2nnc(Nc3ccccc3OC)[nH]c2=O)cc1	-15.7%	2.82µM*	2.7%	7.2%[46.1 µM]	i
Cc1cc2oc(C(=O)Nc3ccc(S(=O)(=O)N4CCC(C)CC4)cc3)cc(=O)c2cc1C	-6.6%	.	4.3%[46.1 µM]	21.2%[46.1 µM]	-19.1%
CCN(CC)CCCOC(=O)C(c1ccccc1)c1ccccc1	-8.0%	0.562µM*	.	.	-6.0%
Cc1oc(-c2cccc(Cl)c2)nc1CN1CCC(C(=O)NCCc2ccc(Cl)cc2)CC1	-11.4%	.	16.7%[46.1 µM]	2.0%[46.1 µM]	-20.1%
Cc1ccccc1NS(=O)(=O)c1cc(C(=O)Nc2ccccc2-c2ccccc2)ccc1Cl	-20.3%	11.2µM*	?	-6.6%	i
COc1ccc(-c2nn(C)c(=O)c3ccccc23)cc1NC(=O)COc1ccc(C)cc1	.	?	5.8µM*	?	.
COc1ccc2c(c1)-c1nc(/N=C/c3ccccc3O)sc1CC2	-17.4%	10µM*	19.3%	19.1%	-7.2%
CCC(=O)Nc1nc(CC(=O)Nc2ccccc2)cs1	.	8.1%	14.4%	-14.6%	.
O=C(N/N=C/c1ccccc1)c1cc(-c2ccc3c(c2)OCO3)n[nH]1	-28.7%	2.4%	-0.9%[46.1 µM]	-22.3%[46.1 µM]	-15.8%
CCOC(=O)c1c(NC(=O)Cn2nnc3ccccc32)sc2c1CCC(C)C2 (stereo unspecified)	?	1.58µM*	-34.9%	?	.
C(=C\c1nccc2ccccc12)/c1ccc(N2CCOCC2)cc1	-16.6%	.	.	.	-26.0%
Cc1ccc2c(c1)Cc1nc3ccccc3nc1-2	-5.9%	-8.9%	?	6.31µM*	i
COc1ccc2c(c1OC)C(=O)OC2N1C(=O)CC[C@H]1C(=O)NCC1CCCO1 (stereo partly specified)	-12.1%	0.562µM*	.	.	-10.1%
COc1cc2ncnc(NCc3ccc(C)cc3)c2cc1OC	-14.6%	20.1%	-5.7%	?	-12.4%
N/C(=N\OC(=O)c1cc(Cl)ccc1Cl)c1ccccn1	.	11.2µM*	6.51µM*	4.11µM*	.
S=C(NN=C(c1ccccc1)c1ccccn1)N(Cc1ccccn1)Cc1ccccn1	?	1.26µM*	?	0.631µM*	2.51µM*
CN(CC(=O)Nc1ccccc1-c1ccccc1)Cc1ccccc1Cl	-5.7%	-27.8%	-7.6%	11.2µM*	-0.6%
O=[N+]([O-])c1ccc(Oc2cccc(F)c2)c2ccncc12	-28.9%	3.98µM*	-12.2%	4.4%	.
